According to PMC13494018:
Unmarked numbers belong to inactive results. The rule behind the calls is not given here.

B1: d1r8_design_ppi_454_dldesign_0_cycle1_af2pred (protein)
chain: AAEAQARAEKAEKLMREAVELVKADPTPEAVKEAEKLIAEAAKLATGSAEKHAAANAARALRTRGPEAAEVQAKLFVEMIKT
B2: d1r7_design_ppi_871_dldesign_0_cycle1_af2pred (protein)
chain: AAAAQTALRTAAAMYRSAAEMFEAGKTEDGLAAAKVAADVAANVPANKEFAAKTLKEITEAAKKDPAEAAKIAREAADYLDAQAAA
B3: d1r8_design_ppi_128_dldesign_0_cycle0_af2pred (protein)
chain: EEEVKKAKEEAEKAIEEARETERRYFAEAGRNPANALAYLQAGLEELEKIAKELERKGEEEGGEAGKVYKEAAREIKERRERIAAALS
B4: d1r8_design_ppi_364_dldesign_0_cycle0_af2pred (protein)
chain: DLERAAEEAERLAEETLARAAAGEITLEELAEAHRRIGELIERVAASGELAERVARRASRLMNQALTALA
B5: d1r8_design_ppi_218_dldesign_0_cycle1_af2pred (protein)
chain: PTPEELAAAYREVRELAERAVAGTPEEAKRYAERIAELVARAEERFGPGAGVLLRNVALAVARANPVAYEYVRAAL
B6: d1r8_design_ppi_23_dldesign_0_cycle0_af2pred (protein)
chain: MEELAEEYIEEARRYAEEAERLAEQAGEAARPLARAARRALELAEENREDLELVKGQAEAARVFLEAARSRLEQLA
B7: d1r7_design_ppi_937_dldesign_0_cycle1_af2pred (protein)
chain: GAAAEAAEREAKAALLKEVGAAAARMAPENPRLAAAGALGAARGLAALGYAEEGKAVLEETAAALPDPEEAARLRAAAAAL
B8: d1r8_design_ppi_87_dldesign_0_cycle1_af2pred (protein)
chain: NPLLEEARRAIEEAAKLVKTGTPEEAREALKRAAHELLRLAARSTDQAVAQKLITAAELVAKAAELVLTNPEEALKLVEEAL
B9: d1r8_design_ppi_139_dldesign_0_cycle1_af2pred (protein)
chain: AMSVGELMEVAKAEGAAVNAAAAALAAKDPAKAAALLDAYRAKVNAIIAEMSRTAIASGDFEAAAAAAAAKIKAAAKETLAALKAIA
B10: d1r8_design_ppi_543_dldesign_0_cycle0_af2pred (protein)
chain: AAAQTAHAQAVLDTLIALALRKAAEDPAAARAALESAKLVAEGVKATGDAATGAAAQAKVDAAGAEVAAAAA
B11: d1r8_design_ppi_401_dldesign_0_cycle1_af2pred (protein)
chain: MEKVEKAKKGLEQATELAKAMVPEKAEEFEKIRKEGVEEAKKAAGDPEKAAEILAKARNEILRNGIKAAMAAAKAAA
B12: d1r8_design_ppi_534_dldesign_0_cycle1_af2pred (protein)
chain: AAALAAEAAALAQEALANIAEADALAKKADPEIGKIYEEAARHFMRGVSLAQRGDLERAKKEIEEGKKLFEKAKELEKKKKEKE
B13: d1r7_design_ppi_941_dldesign_0_cycle1_af2pred (protein)
chain: AADRAAAAAALGAAVEAYSELVKLAKEAIEKHGPKVAPEMEKLIAEAQKALAAAAKAAIAGDAKAAKAAAEKIKKLKEEAKKLLEE
B14: d1r8_design_ppi_356_dldesign_0_cycle1_af2pred (protein)
chain: VLEAVSAALSLAEEAAELDPRAGHALLTYANAVWNPATLEKGRKTAREKAKEFKKRAEEEDGERARKAAELLEKAIEEAEKLLKEA
B15: d1r8_design_ppi_321_dldesign_0_cycle0_af2pred (protein)
chain: SAEENKKRLIAAAEAAFKNFSAEAERLEAEGKKEEAAKVYEQLAELLEQMRESAKATAGEEGAKEIEKLLEEAKKKLEEVK
B16: d1r8_design_ppi_467_dldesign_0_cycle1_af2pred (protein)
chain: AEAEAAVASLVEFVKAILDAAATQDPRLAPAAEEALALMEAGDFDEAARLFLAAGAAAGPAAAALARAAANAMRLAAEAAAAI
B17: d1r8_design_ppi_80_dldesign_0_cycle0_af2pred (protein)
chain: AAAEAAAALAAARAALAAVRETLARAERGEATREEAGAAINAGMRTIAALNAVAARIPAAKAEFDALAGEILDAIRALAAAVR
B18: d1r8_design_ppi_150_dldesign_0_cycle1_af2pred (protein)
chain: SQAALVAAKGALALAKGIKAHVESNPNLPLEELEKLKEQLKTAEEMAKAAEKEAKKAGDKEVLEAAKKALEAIKEAKKALEEAIKKAK
B19: d1r8_design_ppi_373_dldesign_0_cycle0_af2pred (protein)
chain: DQETTGNLVLAAAKANAGVEEADKAIEAAEKAAKDPKLKEKAEEAKKLIEEAKKATPEEAKKLLKEAAKLVNEALRAYSA
B20: d1r8_design_ppi_443_dldesign_0_cycle0_af2pred (protein)
chain: SAAAALLARTAAAIVAQTRALVGDAKAAEAQALADAAVAAAKAGDYAKAGALLTELLKLAAEARREKAAAEAAAAA
B21: d1r8_design_ppi_587_dldesign_0_cycle0_af2pred (protein)
chain: SEYRREAEELRERVERIEKRMREAKTAEEAREVLREAQRVAAEAARLAVQAAADGADQEVLDEINEVLSRALEVAREASRKARELE
B22: d1r8_design_ppi_443_dldesign_0_cycle1_af2pred (protein)
chain: SPAAALLARTAAAIAAQTVREVGPARAAELQALADAATAAAEAGDFTTAGELLEELLRLAAEARAEKAAAERAAAA
B23: d1r8_design_ppi_233_dldesign_0_cycle1_af2pred (protein)
chain: GALEEAKEKKKEAEEIGKQALALAAQNPASRAQAGALQVELLKLSAEARRKAEEYKADPETREAAKAYEEAAKLASQKIVEVSQALV
B24: d1r7_design_ppi_869_dldesign_0_cycle0_af2pred (protein)
chain: GIGDELAKGEEYYRKSIELAKEGNKEEAKKYLEEAEAHYAAAAAAAEAQGNTALAAALRARAKARKEEAEKLIK
B25: d1r8_design_ppi_185_dldesign_0_cycle1_af2pred (protein)
chain: AAQAKALAAEADKLTEKARKLAKEGGDKEEVSKLLAEAAEKYAAAAEADPSTAFEYNARANLARFASQQNLEQAAKVAEAI
B26: d1r8_design_ppi_373_dldesign_0_cycle1_af2pred (protein)
chain: SEELIKNLLLAASKALAGVESAPEAIKAAEEAAKDPRLKEDAEKAKKLIKAAIKATPEEAAKLLKKAAKLLNDALRKYTS
B27: d1r8_design_ppi_393_dldesign_0_cycle1_af2pred (protein)
chain: EREELAERLEKAARLLEEGAASDSPGLLAARAWAAANVAPPEWAARLREVSRAALANVEEGRKLAKELAEELRKEAERLRKEL
B28: d1r7_design_ppi_889_dldesign_0_cycle1_af2pred (protein)
chain: SEELDRAGAQTLAEIVGKQAKKVAKAAKELSKEKGGELTPLAEKAEEAAKKAIKLAEEGASAEEIYKAAQEAQDLRLKAKAALKAAKA
B29: d1r8_design_ppi_233_dldesign_0_cycle0_af2pred (protein)
chain: DDLEEARELLEEARRLGEQALALVAQNPAARAEGGALMLELLKLQAEARRRAAEYEADPEKAEAAEAYREAAELASQLVRQISQAAV
B30: d1r8_design_ppi_364_dldesign_0_cycle1_af2pred (protein)
chain: ALEEAAREARELADETLAAAKAGTINLEELAARFNEAGRLIREVEALGELAEEVGRYVSRKFNEALTALL
B31: d1r8_design_ppi_82_dldesign_0_cycle1_af2pred (protein)
chain: AAAAAKTAAKNVLKAVENFSKNAAAAGKASTPEEAARKLAEIEKFGEAGIAVAAADPEIAKKVKEVVDKAIAELKKAAA
B32: d1r8_design_ppi_296_dldesign_0_cycle1_af2pred (protein)
chain: SAAAKAAAEAAKQRVDGLAQMAIASPALLPHMEAMAKRAAAAVAALDPALGAEVEKYAKEQMAKAKAAVAAAAAAA
B33: d1r7_design_ppi_873_dldesign_0_cycle1_af2pred (protein)
chain: SESIENQKKASEAMSEAIEAMAKAGFPISERNEVGKLGIEAMRLFQKSPEDPAALEEGKKKLAEVEKRLKEAKAA
B34: d1r8_design_ppi_588_dldesign_0_cycle1_af2pred (protein)
chain: AAEDKALAAAMAAEAEKVIAEAAKQTPAEANKLAATFAEKAFALAKEHPGAAAALNAAAFKVLTGAMKAIQAQSA
B35: d1r8_design_ppi_314_dldesign_0_cycle1_af2pred (protein)
chain: ALEEAKKAAEEAKAAAAEARAYFDAAGLTGAGNGFYNNTKKRAEELLKEAEEGSEEEAKKARKELERLKETAEKMLEVAKGVYAAAQA
B36: d1r8_design_ppi_566_dldesign_0_cycle1_af2pred (protein)
chain: MTPEEAREMGERIREAAKRSVEEAVKAIEEAKEKLSPELKPLADRAIELAKRSPEAGANLATTALHIEALS
B37: d1r7_design_ppi_941_dldesign_0_cycle0_af2pred (protein)
chain: AAAAAEAAEYLGKAVEYHKELEEAARRAIEKFGPEVEEEMEELLREAREALAKASQAAIAGDAEKTKEEMEKIKKIRERAKELLEK
B38: d1r8_design_ppi_140_dldesign_0_cycle0_af2pred (protein)
chain: DVAAMKKEVEELKKKVEEVAKKAAESPEAQPYVNQAKGNAKSAELAAEGGDVALAKRFLKLAEEAMKKAEALI

Each binder was assayed against CD276, Q5ZPR3.
Chain of CD276, Q5ZPR3 (Q5ZPR3 whole entry): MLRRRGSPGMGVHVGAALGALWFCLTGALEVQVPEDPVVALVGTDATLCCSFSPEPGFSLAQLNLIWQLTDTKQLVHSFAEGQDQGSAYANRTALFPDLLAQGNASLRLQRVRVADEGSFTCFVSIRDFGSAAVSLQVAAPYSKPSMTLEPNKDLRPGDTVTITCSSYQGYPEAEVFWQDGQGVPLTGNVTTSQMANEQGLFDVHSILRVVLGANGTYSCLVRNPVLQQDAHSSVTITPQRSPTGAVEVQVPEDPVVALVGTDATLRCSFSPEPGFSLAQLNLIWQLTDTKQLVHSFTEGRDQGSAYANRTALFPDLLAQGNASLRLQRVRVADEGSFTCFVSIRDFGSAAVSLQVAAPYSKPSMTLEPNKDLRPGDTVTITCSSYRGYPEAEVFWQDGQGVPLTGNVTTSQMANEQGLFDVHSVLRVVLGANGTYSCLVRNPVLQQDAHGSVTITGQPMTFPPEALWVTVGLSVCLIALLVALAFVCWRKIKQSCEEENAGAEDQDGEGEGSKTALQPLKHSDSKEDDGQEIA
For B1, the “binding in a display sort” value was “not found”. For B2, the “binding in a display sort” value was “not found”. B3 was tested, and the “binding in a display sort” value was “not found”. B4 was tested, and the “binding in a display sort” value was “not found”. In the case of B5, the “binding in a display sort” value is reported as “not found”. For B6, the “binding in a display sort” value was “not found”. In the case of B7, the “binding in a display sort” value is reported as “binds (active)”. For B8, the “binding in a display sort” value was “not found”. In the case of B9, the “binding in a display sort” value is reported as “not found”. With B10 the “binding in a display sort” value was “not found”. With B11 the “binding in a display sort” value was “binds (active)”. B12 was tested, and the “binding in a display sort” value was “not found”. B13 was tested, and the “binding in a display sort” value was “not found”. B14 was tested, and the “binding in a display sort” value was “not found”. In the case of B15, the “binding in a display sort” value is reported as “not found”. For B16, the “binding in a display sort” value was “not found”. For B17, the “binding in a display sort” value was “not found”. In the case of B18, the “binding in a display sort” value is reported as “not found”. In the case of B19, the “binding in a display sort” value is reported as “not found”. In the case of B20, the “binding in a display sort” value is reported as “not found”. For B21, the “binding in a display sort” value was “not found”. B22 was tested, and the “binding in a display sort” value was “not found”. B23 was tested, and the “binding in a display sort” value was “not found”. B24 was tested, and the “binding in a display sort” value was “not found”. B25 was tested, and the “binding in a display sort” value was “not found”. In the case of B26, the “binding in a display sort” value is reported as “not found”. In the case of B27, the “binding in a display sort” value is reported as “not found”. B28 was tested, and the “binding in a display sort” value was “not found”. In the case of B29, the “binding in a display sort” value is reported as “not found”. In the case of B30, the “binding in a display sort” value is reported as “not found”. For B31, the “binding in a display sort” value was “not found”. With B32 the “binding in a display sort” value was “not found”. With B33 the “binding in a display sort” value was “not found”. In the case of B34, the “binding in a display sort” value is reported as “not found”. With B35 the “binding in a display sort” value was “not found”. In the case of B36, the “binding in a display sort” value is reported as “not found”. For B37, the “binding in a display sort” value was “not found”. B38 was tested, and the “binding in a display sort” value was “not found”.
